Assay outcomes from PubChem BioAssay.
Rows were chosen to be rich in hits. Some 19% of all compounds tested hit in one or more screens of this group.
IL1B secr inh – blocks inflammasome-driven IL-1 beta release; THP-1 LPS/ATP IL-1B secretion, AlphaLISA, 16 h; stronger effect = lower value; activity change, % at 57.5 µM; 360,000 compounds, 4.7% hits; AID 743279; in the data active means activity change below about -50%; inconclusive means mostly about -30% to -49%
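Secreted IL-1B measured by AlphaLISA bead assay after 16 h compound exposure of THP-1 cells; compounds (final up to 57.5 uM) added 1 h before LPS (250 ng/mL) and ATP (1.25 mM) stimulation; lower signal means less secretion.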
HT1080NT lethal – kills 2HG-producing HT-1080-NT fibrosarcoma cells | Potency, µM (series often up to 46.1 µM), for the others: at the highest dose activity, negative = less viability, actives largely listed as cytotoxic | AID 686970 | HT-1080-NT fibrosarcoma viability, CellTiter-Glo ATP luminescence, 48 h | 360,000 compounds, 1.6% hits;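 further: NT is the 2HG producing partner of a matched IDH1 knockdown line; potency means the concentration at half of the fitted maximal effect; 0% = DMSO-treated cells and -100% = media-only wells without cells; nearly all actives have a fitted effect of over 55% in size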
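Read-out is CellTiter-Glo luminescence after 10 minutes at room temperature, following 48 hours' compound treatment of HT-1080-NT cells (750 cells/well, RPMI, 5% FBS, 37 degrees C).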
HT1080 IDH1KD tx – kills HT-1080 cells with IDH1 knockdown; HT-1080 IDH1 knockdown viability, ATP luminescence, 48 h; Potency, µM (top dose mostly 46.1 µM), for inactives: at the top dose activity, negative = toxicity, most hits filed as cytotoxic; 360,000 compounds, 2% hits; AID 686971;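 further: potency means the concentration at half of the fitted maximal effect; 0% = DMSO wells and -100% = cell-free medium wells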
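After a 2 h attachment period, IDH1KD HT-1080 cells took pin-transferred compound for 48 h at 37 °C; ATP-based luminescence after 10 min room-temperature reagent incubation reported viability.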
TDP1 cell CPT – DT40-hTDP1 cell growth loss with CPT; chicken DT40 Tdp1-/-;hTDP1 cells + 20 nM CPT, ATP luminescence, 48 h; Potency, µM (titrated, usually from 46.2 µM), for the others: at the top dose activity change, negative = growth inhibition, hits mostly inhibitors; 420,000 compounds, 12% hits; AID 686979; further: potency means the concentration at half of the fitted maximal effect; nearly all actives have a fitted effect of over 55% in size
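Chicken DT40 Tdp1-/- cells stably complemented with human TDP1 were seeded at 400 cells/well in medium containing 20 nM camptothecin, exposed to pin-transferred compounds, and grown at 37 °C for at least 48 hr. Viability was read as ATP luminescence.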
DT40 TDP1 no CPT – qHTS for Inhibitors of human tyrosyl-DNA phosphodiesterase 1 (TDP1): qHTS in cells in absence of CPT; DT40 Tdp1-/- hTDP1 cells, no CPT, ATP luminescence, 48 h; Potency, µM (highest dose often 46.2 µM), without a hit: at the top dose activity change, negative = growth inhibition, usual class: inhibitors; AID 686978, 2013; 420,000 compounds, 15% hits; further: potency means the concentration at half of the fitted maximal effect; nearly all actives have a fitted effect of over 55% in size
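Readout: luminescence from CellTiter-Glo after 30 min in the dark at RT. Cells: DT40 Tdp1-/- with stable hTDP1, 400/well. Exposure: compounds alone, ≥48 hr, 37 °C.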
uPA surface inh – blocks generation of uPA at the cell surface; cell surface uPA generation assay, qHTS; Potency, µM (highest dose often 38.3 µM), for the others: top-dose activity change, negative = inhibition, hits mostly inhibitors; 330,000 compounds, 0.31% hits; active means well fitted inhibition curve with a large enough effect; inconclusive means small, poorly fitted or top-dose-only effect; inactive means no such curve, though single readings can be large or run the other way; tested in mouse RAW 264.7 cells; further: potency means the concentration at half of the fitted maximal effect; nearly all actives have a fitted effect of over 55% in size
* = called active by the depositor; ? = inconclusive; · = no result shown; [ ] = dose if it differs, or a comment. Unless noted, the call rests on the fitted dose curve; in most records, active means well fitted curve in the direction sought with a large enough effect; inconclusive means small, poorly fitted or top-dose-only effect, or another doubt; inactive means no such curve, though single readings can be large; an effect the other way counts as inactive or inconclusive. Unless noted, on the % scale 0 is the no-effect control and ±100 the full control effect.

SMILES | IL1B secr inh | HT1080NT lethal | HT1080 IDH1KD tx | TDP1 cell CPT | DT40 TDP1 no CPT | uPA surface inh
COc1ccc(-c2ccc(=O)n(Cc3ccccc3)n2)cc1 | 2 | 1% | -2% | ? | ? | 8%
Cc1c(Cl)cccc1NC(=O)NCc1c(-n2cccc2)sc2c1CCCC2 | · | · | · | -9% | -7% | ·
O=C(NC(=O)c1cc([N+](=O)[O-])ccc1Cl)C1=C(N2CCCC2)COC1=O | -23 | 7% | -2% | ? | -18% | ?
Cc1nc2sccn2c1CN1CCOc2ccc(CN3C[C@@H](C)O[C@@H](C)C3)cc2C1 | · | · | · | 10µM* | 8.2µM* | ·
CN(C)/C=C(/C(=O)c1ccc(Cl)cc1)n1cncn1 | 43 | -5% | 6% | -6% | 19% | -2%
Cc1nc2cnc(N(C)C)nc2n(-c2ccccc2)c1=O | · | · | · | -9% | -8% | ·
O=C(CCSc1ccc(Cl)cc1)N1CCN(c2ncccn2)CC1 | -13 | -1% | -3% | 13µM* | ? | -1%
O=C1NC[C@@H](CCCCN2CCN(CCc3ccc(O)cc3)C(=O)C2=O)N(Cc2ccccc2)C1=O | 49 | 21% | ? | 15% | -4% | ·
O=C(CSc1nnc(-c2cccnc2)n1-c1ccccc1)Nc1ccccn1 | 23 | 0% | 2% | ? | 16µM* | -1%
COc1ccc(-c2sc3ccc(N4CCOCC4)cc3c2C#CC2(O)CCCCC2)cc1 | 105 | 21µM* | ? | ? | ? | -50%
C[C@H](CO)N1C[C@H](C)[C@@H](CN(C)C(=O)C2CCCCC2)OCc2cn(nn2)CCCC1=O | 22 | 10% | 16% | ? | 8% | ·
CN(C)c1ccc(CNC(=O)CC[C@H]2O[C@@H](n3cnc4c(NC(=O)c5ccccc5)ncnc43)[C@H](O)[C@@H]2O)cc1 | ? | -3% | 2% | -46% | -4% | ·
CN(C)C(=O)CN1C(=O)c2cccc3cccc1c23 | -4 | 1% | 0% | -5% | -8% | -2%
Cc1cc(C)cc(C(=O)NC(=S)Nc2cccnc2)c1 | 14 | 6% | 2% | -1% | 0% | -3%
Cc1ccc(C(=O)NNC(=O)C(NC(=O)c2cccc(C)c2)C(C)C)cc1 (configuration not stated) | -16 | -2% | 1% | -10% | -16% | -12%
O=C(CCc1nc2ccccc2c(=O)[nH]1)Nc1nnc(SCc2ccc(F)cc2)s1 | 21 | 5% | 1% | -4% | -7% | -1%
Cn1c(=O)n(C)c2cc(NC(=O)CSc3ccccc3)ccc21 | 19 | -11% | -3% | -21% | -9% | -3%
Cc1cc(=O)n2c3ccccc3n(CC(O)CN3CCCC3)c2c1C#N (configuration not stated) | -65* | ? | ? | ? | ? | ?
Cc1ccccc1-c1noc(N)c1C#N | -28 | ? | 10µM* | 26µM* | ? | ·
CCc1ccccc1NC(=O)CSc1nc2c(oc3ccccc32)c(=O)n1-c1ccccc1 | · | · | · | 23µM* | 18µM* | ·
COc1ccc(CCNCC(=O)Nc2ccc(C)c(S(=O)(=O)N(C)C)c2)cc1OC | 7 | -2% | 0% | ? | -7% | 8%
COc1ccc(CN2CCN(Cc3cccc(Oc4ccccc4)c3)CC2)c(OC)c1OC | -89* | ? | -16% | ? | ? | -11%
CCc1nc2c(OCC3COc4ccccc4O3)cccn2c1N(C)C(=O)c1ccccc1F (configuration not stated) | 21 | ? | 9% | 21µM* | 21µM* | ·
CCN1C(=O)CSC1=Nc1ccc(C(=O)OC)cc1 | 34 | 14% | 7% | -6% | -12% | ·
COc1ccccc1CNC(=O)C1CCN(C(=O)N(C)C)CC1 | 15 | 13% | 6% | 2% | -21% | ·
SMILES | IL1B secr inh | HT1080NT lethal | HT1080 IDH1KD tx | TDP1 cell CPT | DT40 TDP1 no CPT | uPA surface inh
O=C1c2cccc3c(N4CCCCC4)ccc(c23)C(=O)N1c1cccc(O)c1 | -68* | -28% | ? | ? | ? | 1%
COc1ccc(OC)c(NC(=O)Nc2c(O)ccc3ccccc23)c1 | 4 | -14% | -9% | 15µM* | ? | 4%
Cc1ccc2nccc(C(=O)N3CCCC(Nc4ccc(F)cc4)C3)c2c1 (configuration not stated) | 22 | -2% | 0% | -30% | ? | 4%
O=C(N[C@H]1C/C=C\C[C@H](CC(=O)N(CCO)Cc2ccccc2)C(=O)N[C@@H](c2ccccc2)COC1=O)OCC1c2ccccc2-c2ccccc21 | -3 | -1% | -12% | 7.3µM* | 13µM* | -13%
CC(Oc1cccc(Cl)c1)C(=O)Nc1ccccc1C(=O)N1CCCCC1 (configuration not stated) | -7 | -2% | -4% | 23µM* | ? | 2%
O=C(CN1CCN(C(c2ccccc2)c2ccccc2)CC1)N1CCN(c2ccccc2)CC1 | -22 | 1% | -9% | ? | 18µM* | 11%
CS(=O)(=O)Nc1nc2ccccc2[nH]1 | 12 | 5% | -3% | -9% | -2% | -4%
CCOC(=O)[C@]12CCCC=C1N(Cc1ccc3c(c1)OCO3)C(=O)[C@H](CC(=O)N1CCCC1)C2 | 18 | 1% | 0% | ? | 21µM* | ·
Cc1ccc2[nH]cc(CCNC(=O)c3cccs3)c2c1 | -75* | -5% | -3% | 0% | ? | -1%
c1ccc2sc(Sc3ncnc4sccc34)nc2c1 | -79* | -24% | ? | 5.8µM* | 2.9µM* | -17%
CC(=O)NCCNc1ncnc2ccc(-c3ccc(C(=O)N(C)C)cc3)cc12 | · | · | · | 5% | -5% | ·
CCN1C(=O)C(=O)N(CC(=O)c2cc(C)n(C3CC3)c2C)C1=O | -13 | -2% | 2% | -7% | -20% | 8%
CCc1ccccc1N1C(=O)C2CC=CCC2C1=O (configuration not stated) | 26 | 1% | 2% | ? | 16µM* | -1%
COc1ccc(-c2oc(=O)c3cc(OC)c(OC)cc3c2C(F)(F)F)cc1 | 7 | 7% | 18% | -4% | -19% | -2%
